# Sampled rows, rich in hits. Any-hit rate of the full collection: about 12%.
# JMJD2A Tudor inh = JMJD2A Tudor domain (human) inhibition | Potency, µM (series often up to 114 µM), hits mostly inhibitors | O75164 | AlphaScreen JMJD2A-Tudor / H3K4me3 peptide binding | hit rate 4.4% among 390,000; also: nearly all actives have a fitted effect of over 50% in size
# Target sequence (O75164 whole entry, looked up, the tested form may be a part): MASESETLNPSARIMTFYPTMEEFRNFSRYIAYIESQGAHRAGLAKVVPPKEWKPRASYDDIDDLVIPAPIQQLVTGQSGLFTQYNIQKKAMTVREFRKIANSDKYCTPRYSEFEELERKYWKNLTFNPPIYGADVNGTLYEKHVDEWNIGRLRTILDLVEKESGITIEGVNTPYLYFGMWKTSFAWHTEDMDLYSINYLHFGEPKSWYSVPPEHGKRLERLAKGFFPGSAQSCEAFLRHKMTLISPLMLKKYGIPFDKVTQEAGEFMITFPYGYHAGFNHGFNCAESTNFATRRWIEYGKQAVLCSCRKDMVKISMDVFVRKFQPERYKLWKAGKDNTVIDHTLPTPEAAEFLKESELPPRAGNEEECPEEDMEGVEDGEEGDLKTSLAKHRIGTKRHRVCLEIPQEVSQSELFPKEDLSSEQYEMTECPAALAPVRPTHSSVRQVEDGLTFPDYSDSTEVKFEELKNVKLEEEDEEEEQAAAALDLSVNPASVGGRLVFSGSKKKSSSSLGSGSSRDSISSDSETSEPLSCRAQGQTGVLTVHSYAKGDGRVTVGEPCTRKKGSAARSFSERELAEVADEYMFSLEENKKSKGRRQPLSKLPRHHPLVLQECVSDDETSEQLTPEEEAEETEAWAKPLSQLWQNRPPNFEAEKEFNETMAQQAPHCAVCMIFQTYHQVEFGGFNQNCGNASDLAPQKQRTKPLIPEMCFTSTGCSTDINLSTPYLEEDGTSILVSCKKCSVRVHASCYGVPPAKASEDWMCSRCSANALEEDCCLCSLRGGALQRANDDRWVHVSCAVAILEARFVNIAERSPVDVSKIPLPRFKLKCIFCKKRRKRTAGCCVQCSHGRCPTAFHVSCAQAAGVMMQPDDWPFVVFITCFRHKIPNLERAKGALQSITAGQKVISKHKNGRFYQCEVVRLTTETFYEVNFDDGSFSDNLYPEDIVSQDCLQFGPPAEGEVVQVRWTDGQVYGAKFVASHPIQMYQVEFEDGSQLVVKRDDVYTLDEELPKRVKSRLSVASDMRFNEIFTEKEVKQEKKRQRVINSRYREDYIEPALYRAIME
# Sfp inh = Sfp phosphopantetheinyl transferase inhibition. Biochemical Sfp PPTase activity, qHTS. hit rate 3.5% among 310,000. AID 1490. Potency, µM, usual class: inhibitors. Q9F4F7;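 also: the enzyme is Sfp with the accession as filed and its product quenches rhodamine fluorescence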
#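 Compounds were incubated with enzyme (final 15 nM) for 15 min at room temperature before substrate addition started the reaction. Fluorescence at 525 nm excitation, 598 nm emission was recorded immediately and after 30 minutes.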
# HP1b chromo inh = HP1-beta chromodomain-methylated histone interaction inhibition; hit rate 0.56% among 390,000; AlphaScreen HP1-beta / biotin-H3K9me3 peptide binding; AID 540317; Potency, µM (series often up to 114 µM), usual class: inhibitors; also: nearly all actives have a fitted effect of over 70% in size
#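 HP1-beta protein (50 nM final) preincubated 30 min at room temperature with biotinylated H3(1-18)K9me3 peptide (50 nM) in PBS pH 7.4, 0.01% Tween-20, then compound added for 30 min. AlphaScreen streptavidin donor/nickel chelate acceptor beads (10 ug/mL final), 30 min dark, luminescence read.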
# G9a block = G9a (human) methyltransferase inhibition. Q96KQ7. hit rate 8.8% among 350,000. G9a H3K9 monomethylation, AlphaScreen, 2 h. Potency, µM (highest dose often 102 µM), most hits filed as inhibitors; also: nearly all actives have a fitted effect of over 75% in size
#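 G9a (20 nM) preincubated 15 min RT with compounds, then 500 nM biotinylated H3K9 peptide and 20 uM SAM added; 2 h RT reaction. Monomethyl-H3K9 product detected by AlphaScreen with anti-H3K9me1 antibody, streptavidin donor and anti-rabbit IgG acceptor beads.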
# BAZ2B inh = BAZ2B (human) inhibition | hit rate 4.4% among 360,000 | Q9UIF8 | AlphaScreen BAZ2B-H3K14Ac peptide displacement | Potency, µM (highest dose often 114 µM), hits mostly inhibitors; also: nearly all actives have a fitted effect of over 60% in size
#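 BAZ2B 50 nM plus b-H3(5-23)K14Ac 50 nM, PBS pH 7.4/0.01% Tween-20, 30 min RT; compound added (max 110 uM), 30 min RT; streptavidin donor/Ni-chelate acceptor beads 10 ug/mL final, 20 min dark; AlphaScreen read.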
# L3MBTL1 block = blocks human L3MBTL1; AID 485360; hit rate 0.66% among 230,000; Potency, µM (doses to about 57.1 µM), hits mostly inhibitors; AlphaScreen L3MBTL1–H3K9me1 peptide binding; also: nearly all actives have a fitted effect of over 60% in size
#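 AlphaScreen proximity signal between nickel-chelate acceptor and streptavidin donor beads (final 10 ug/mL) reports binding of 50 nM L3MBTL1 to 75 nM biotin-H3 K9me1 peptide; complex incubated with compounds 30 min at room temperature; cefsulodin titration as control.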
# Numbers stand for hits; . = inactive; ? = inconclusive; / = no result shown; [ ] = another dose, or the depositor's remark. Calls follow the shape of the dose curve; as a rule, active = well fitted curve in the direction sought with a large enough effect; inconclusive = small, poorly fitted or top-dose-only effect, or another doubt; inactive = no such curve, though single readings can be large; an effect the other way counts as inactive or inconclusive.
SMILES,JMJD2A Tudor inh,Sfp inh,HP1b chromo inh,G9a block,BAZ2B inh,L3MBTL1 block
O=C(OCC#CCSc1nnc(-c2cccc3ccccc23)o1)c1cc2ccccc2s1,.,/,/,/,/,/
CCc1cc(C(=O)NNC(=O)CCN2CCN(c3ccccc3)CC2)sc1C,.,.,.,39.8µM,?,/
CCN(C[C@H]1N[C@@](C)(C(=O)OC)[C@H]2C(=O)N(C)C(=O)[C@@H]12)C(=O)COc1ccccc1,.,/,.,/,/,.
CCN(CC)S(=O)(=O)c1cccc(NC(=O)CSc2nnc(N)s2)c1,.,.,.,18µM,.,.
CC(C)[C@@H]1C(=O)N(S(C)(=O)=O)[C@H]2CCN(C(=O)/C=C\CN3CCCCC3)[C@@H]12,/,.,/,/,/,/
Cc1ccc2nc(C)cc(SCC(=O)N/N=C/c3ccco3)c2c1,.,.,.,.,.,/
Cc1ccc(-c2cc(C(=O)Nc3ccc(S(=O)(=O)Nc4nccs4)cc3)c3ccccc3n2)c(C)c1,?,20µM,?,28.2µM,?,.
O=C1NC(=O)N(Cc2ccccc2F)C1=O,.,?,.,22µM,.,/
Cc1cc(C)c2c(N)c(C(=O)N3CCCCCC3)sc2n1,35µM,35µM,.,?,?,/
O=C(COc1cccc(Cl)c1)N/N=C\c1cc2ccccc2nc1Cl,.,.,.,.,.,.
C=CCOc1ccc(/C=C/C(=O)OCC(=O)NCc2cccc(OC)c2)cc1,.,/,.,.[2.33 µM],.,.
Cn1c(=O)n(C)c2cc(/C=C3/SC(=O)N(CC(=O)N4CCOCC4)C3=O)ccc21,.,.,.,.,50.1µM,.
CC(O)CN(Cc1cccc(Cl)c1)CC(C)O (stereo not drawn),3.5µM,.,.,?,56µM,/
Cc1cc(OCC(=O)Nc2cc(-c3nn4c(C)nnc4s3)ccc2C)ccc1Cl,56µM,.,.,.,.,.
COc1cc2ccccc2cc1C(=O)N(CCN(C)C)c1nc2ccc(Br)cc2s1,?,.,?,25.1µM,?,/
N#Cc1nc(-c2ccccc2)oc1NCc1ccco1,.,.,.,?,50µM,?
COc1ccc(NC(=O)c2cccs2)cc1,.,.,.,.,.,.
O=c1[nH]c(=S)[nH]c2c1C(c1ccc(Br)cc1)c1c([nH]c(=S)[nH]c1=O)O2,?,45µM,32µM,1.6µM,22µM,/
CCCc1cc(=O)[nH]c(SCc2nc(-c3ccc(OCC)cc3)no2)n1,.,/,.,.,.,/
Cc1ccc(CC(=O)Nc2ccc(S(=O)(=O)Nc3ncccn3)cc2)cc1,.,.,.,.,.,.
CCSc1nc2sc3c(c2c(=O)[nH]1)CCc1ccccc1-3,.,.,.,50.1µM,.,.
Cn1c(=O)c2c(nc(NN=C3CCCCC3)n2C)n(C)c1=O,.,.,?,50µM,/,/
OCCN1CCN(CCOc2ccccc2-c2ccccc2)CC1,.,.,.,.,.,.
COc1ccc(-c2nc3cnc(OC)nc3n(C[C@H]3CCCO3)c2=O)cc1,/,.,/,.[0.501 µM],/,/
CCCCN(C)CCCNC(=O)Cn1ncc2c3ccccc3n(Cc3cc(C)ccc3C)c2c1=O,.,/,.,.,?,/
SMILES,JMJD2A Tudor inh,Sfp inh,HP1b chromo inh,G9a block,BAZ2B inh,L3MBTL1 block
CCN(CC)C(=O)CSc1n[nH]c(=S)n1N,.[11.4 µM],50µM,.,/,.,.
O=[N+]([O-])c1cc(-n2cnnn2)ccc1N1CCC(Cc2ccccc2)CC1,10µM,.,.,.[0.501 µM],28.2µM,?
CC(=O)N1CCc2c(sc(NC(=O)C3CC3)c2-c2nc3ccccc3s2)C1,.,44.7µM,.,?,.,.
COc1cccc(/C(O)=C/C(=O)C(=O)Nc2ccc(S(=O)(=O)NC(C)=O)cc2)c1,8.9µM,.,.,10µM,?,.
Cc1nn(Cc2ccccc2)c(C)c1/C=N/NC(=O)c1ccccc1O,.[11.4 µM],.,.,.,.,.
CN(C)c1ccc(CNC(=O)C2CCN(C(=O)c3ccc(-n4ccc5ccccc54)s3)CC2)cc1,17.8µM,/,?,?,.,/
Nc1nc(=S)c2[nH]c(=S)[nH]c2[nH]1,3.16µM,/,.,/,/,/
CC(C)CCCCCCNC(=S)Nc1ccc(S(=O)(=O)N2CCOCC2)cc1,.,.,.,0.891µM,.,.
COc1ccc(C2Nc3ccccc3C(=O)N2Cc2ccccc2)cc1COc1ccc(Cl)cc1 (stereo not drawn),.,/,/,/,/,/
CC1(C)CC(NNCCC#N)=CC(=[N+]2CCCC2)C1,.[11.4 µM],.,.,40µM,.,/
Cc1cc(-c2n[nH]c(=S)n2/N=C/c2ccc(Br)s2)n[nH]1,13µM,.,.,?,.,.
Cc1cc(C)cc(NC(=O)CSc2nc(-c3cccc(Cl)c3)nc3c2Cc2c(CO)cnc(C)c2O3)c1,.,/,.,.,50µM,/
COc1cccc2cc(C(=O)C3=C(O)C(=O)N(CCCN(C)C)C3c3ccncc3)oc12 (stereo not drawn),/,.,/,?,.,.
CS(=O)(=O)c1cnc2c(S(=O)(=O)c3ccccc3)cnn2c1N,28.2µM,.,.,?,.,.
Oc1ccc(-c2n[nH]c(=S)n2Cc2ccccc2)cc1,32µM,.,.,1.1µM,.,.
O=C(O)CSc1cc(C(=O)c2ccccc2O)cn2c(=O)c3c4c(sc3nc12)CCCC4,35.5µM,?,70.8µM,?,22.4µM,/
CCOc1ccccc1NC(=O)Cn1c(=O)n(Cc2ccc(OC)cc2)c(=O)c2oc3ccccc3c21,.,/,.,.,.,/
CCOc1ccc(N=c2scc(-c3ccc(OC)cc3)n2CCO)cc1,?,.,.,2.8µM,?,?
CCOc1ccc(N=c2scc(-c3ccccc3)n2CCO)cc1,?,.,?,16µM,8.9µM,/
CNC(=S)NCc1ccc2[nH]c3c(c2c1)CCCC3,.,?,.,40µM,45µM,.
CCc1ccc(Nc2cc(C)nc3nc(Cc4ccc(Cl)cc4)nn23)cc1,.,/,.,.,.,/
Cc1[nH]n(-c2ccccc2)c(=O)c1C=NCc1ccco1,/,.,/,?,.,.
COc1ccc(C(=O)N2CCN(c3ncccn3)CC2)cc1,.,.,.,.,.,/
COc1cccc(NC(=O)CN(C)C(=O)c2ccc(-c3cccc(C(F)(F)F)c3)o2)c1,.,/,.,.,.,.
CCOC(=O)c1c(-c2ccc(C)c(C)c2)csc1NC(=O)C1CC=CCC1C(=O)O (stereo not drawn),.,.,.,.,.,/
CCc1ccc2oc(C(=O)Nc3cc(Cl)ccc3OC)cc(=O)c2c1,.,/,.,.,.,/
O=C(CSc1nc2c(c(=O)n1-c1ccc(Cl)cc1)SCC2)Nc1ccc2c(c1)OCCO2,.,.,.,45µM,.,.

# Source: PubChem
